# Hit rate of the full screen: of about 330,000 compounds, about 1,300 (0.39%) were called active. Only a selection was taken, and actives are over-represented in it overall. A number with no mark means an inactive call.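 How the source made its calls: active means percent inhibition above a cutoff equal to the mean of all tested compounds plus 3 SD (cut at about 15% in these data); inactive means the rest.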
# Target: Protein-arginine deiminase type-4 (Homo sapiens) (UniProt Q9UM07)
# Assay: human PAD4 inhibitors, primary screen, biochemical, fluorescence polarization, 1536-well format (AID 485272);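 further: 0% = PAD4 with RCA probe and DMSO and 100% = probe without PAD4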
# Settings: recombinant PAD4, RCA probe fluorescence polarization; at 6.36 µM; hits give high values
# Sequence of Protein-arginine deiminase type-4 (Homo sapiens) (Q9UM07 whole entry, looked up): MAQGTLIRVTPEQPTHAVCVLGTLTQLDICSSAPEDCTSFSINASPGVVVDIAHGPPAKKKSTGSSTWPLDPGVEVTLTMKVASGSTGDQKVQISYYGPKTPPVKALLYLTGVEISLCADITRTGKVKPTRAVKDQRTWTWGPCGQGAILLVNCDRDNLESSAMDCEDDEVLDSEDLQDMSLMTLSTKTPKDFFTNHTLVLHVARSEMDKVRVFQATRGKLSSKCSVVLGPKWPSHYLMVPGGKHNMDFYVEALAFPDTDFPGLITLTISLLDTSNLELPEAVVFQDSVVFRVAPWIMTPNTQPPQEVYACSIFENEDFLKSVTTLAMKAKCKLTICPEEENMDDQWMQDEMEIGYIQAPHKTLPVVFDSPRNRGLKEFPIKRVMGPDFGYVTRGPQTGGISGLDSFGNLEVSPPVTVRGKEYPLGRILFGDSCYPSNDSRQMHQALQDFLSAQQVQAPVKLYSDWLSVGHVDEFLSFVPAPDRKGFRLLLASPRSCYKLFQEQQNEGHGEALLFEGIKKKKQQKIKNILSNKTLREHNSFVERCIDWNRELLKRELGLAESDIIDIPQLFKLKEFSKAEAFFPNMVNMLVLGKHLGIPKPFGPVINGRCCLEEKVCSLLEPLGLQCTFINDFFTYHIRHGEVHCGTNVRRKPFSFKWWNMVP
row,Compound,inhibition
1,CCOC(=O)c1c(N)n(Cc2ccccc2)c2nc3ccccc3nc12,42.1% (active)
2,CN1CCN(Cc2ccccc2C(F)(F)F)CC1,6.58%
3,O=C(COc1ccc2ccccc2c1)N1CCN(Cc2ccncc2)CC1,3.09%
4,CC(C)N(CC#CCC1(O)c2ccccc2-c2ccccc21)C(C)C,2.13%
5,CC/C(=N\NC(=O)c1ccccc1O)c1c(O)n(Cc2ccccc2)c(=O)[nH]c1=O,-6.35%
6,COc1ccc(CN2CCN(c3ccccc3F)CC2)c(OC)c1,-6.62%
7,Cc1cccc(-n2c(O)c(C=NC34CN5CN(CN(C5)C3)C4)c(=O)[nH]c2=O)c1,6.25%
8,Cc1ccc(N2C(=O)NC(=O)C(CCc3ccncc3)(Cc3cccc(Cl)c3Cl)C2=O)cc1 (stereo not given),1.57%
9,COc1cc(Cn2c(N)c(C(=O)NCc3ccco3)c3nc4ccccc4nc32)cc(OC)c1OC,-2.07%
10,COc1ccccc1C1=NCc2nnc(CSC)n2-c2ccc(Cl)cc21,21.5% (active)
